This is a sample that favours compounds with a hit; in the whole collection about 1.7% have one here.
TrxR1 substrate: is turned over as a substrate by rat TrxR1 | purified TrxR1 substrate turnover, NADPH consumption readout | Potency, µM (series often up to 114 µM), inactives show at the highest dose activity change, negative = substrate turnover | 390,000 tested, 0.01% active | AID 588456; note: % is set by controls: 0 for no effect and ±100 for the full control effect; nearly all actives have a fitted effect of over 50% in size
Target sequence (O89049 whole entry, looked up): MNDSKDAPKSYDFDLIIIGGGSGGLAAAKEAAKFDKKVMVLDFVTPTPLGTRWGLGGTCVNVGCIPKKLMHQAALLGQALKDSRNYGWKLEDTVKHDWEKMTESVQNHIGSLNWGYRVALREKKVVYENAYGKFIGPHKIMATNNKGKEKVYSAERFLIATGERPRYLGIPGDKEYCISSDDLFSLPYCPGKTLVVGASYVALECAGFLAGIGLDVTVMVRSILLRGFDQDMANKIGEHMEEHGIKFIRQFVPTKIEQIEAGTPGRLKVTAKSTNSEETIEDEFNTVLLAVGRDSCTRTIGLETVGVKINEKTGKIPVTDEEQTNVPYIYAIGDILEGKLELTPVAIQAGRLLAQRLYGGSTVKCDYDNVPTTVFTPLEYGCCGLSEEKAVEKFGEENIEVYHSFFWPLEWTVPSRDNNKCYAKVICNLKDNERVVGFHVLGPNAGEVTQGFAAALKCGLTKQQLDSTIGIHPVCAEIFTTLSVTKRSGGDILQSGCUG
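Rat TrxR1, dispensed at 90 nM, was prereduced with 400 uM NADPH (final) for 5 min at ~22 deg C, then incubated with compound 15 min before 400 uM selenite. A first-read NADPH fluorescence drop versus no-compound background flagged substrates.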
rTrxR1 inhibitor: blocks rat thioredoxin reductase 1. O89049. Potency, µM (titrated, usually from 114 µM), for the others: at the highest dose activity change, negative = inhibition, hits mostly inhibitors. 390,000 tested, 1% active. AID 588453. recombinant rTrxR1, NADPH fluorescence consumption, selenite substrate; note: % is set by controls: 0 for no effect and ±100 for the full control effect; nearly all actives have a fitted effect of over 65% in size
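Rat TrxR1 (90 nM in the dispensed reagent) was pre-reduced with 400 uM NADPH for 5 min at room temperature, then incubated with compound for 15 min. After 400 uM selenite was added, NADPH fluorescence (Ex 340/Em 450 nm) was followed for 8 min.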
12-LOX inh: ALOX12 (human) lipoxygenase inhibition | purified 12hLO, xylenol orange hydroperoxide absorbance | Potency, µM (series often up to 108 µM), for inactives: top-dose activity change, negative = inhibition, actives largely listed as inhibitors | 580,000 tested, 1.1% active; note: % is set by controls: 0 for no effect and ±100 for the full control effect
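Hydroperoxide product was detected by ferrous iron/xylenol orange as the 573 to 405 nm absorbance ratio. Arachidonic acid at 40 uM (final) was turned over for 30 min at room temperature by 150 nM human 12hLO, pH 7.0 Hepes buffer, after 15 min compound preincubation.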
GRP78 ERSR act: inducers of ER stress response in human glioma cells. U87-MG GRP78 promoter luciferase reporter, 16 h. Potency, µM, for inactives: at the top dose activation, usual class: activators. 420,000 tested, 0.02% active. AID 602332; note: series mostly up to about 76 µM; % of control where 0% means no effect; nearly all actives have a fitted effect of over 35% in size
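Stably transfected U87-MG human glioma cells carrying a GRP78-based luminescent sensor were seeded at 1000 cells/well, pin-dosed with compounds and incubated 16 h. Luciferase reagent was then added, and end-point luminescence was read after 10 min at room temperature.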
Apoferritin bind: binds horse apoferritin like a general anesthetic. apoferritin/1-aminoanthracene competitive binding, fluorescence. Potency, µM (top dose mostly 77.5 µM), for inactives: top-dose activity change, negative = displacement, actives largely listed as inhibitors. 350,000 tested, 0.074% active; note: % is set by controls: 0 for no effect and ±100 for the full control effect; nearly all actives have a fitted effect of over 20% in size
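Steps: apoferritin (10 uM) was premixed with half-saturated 1-AMA in PBS, compounds were pin-transferred, plates stood 10 min at room temperature, fluorescence was read at 380/535 nm, and curves were fitted with a Hill equation.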
IDH1 R132H inh: human IDH1 R132H inhibition | Potency, µM (titrated, usually from 76.6 µM), for the others: top-dose activity change, negative = inhibition, actives largely listed as inhibitors | 390,000 tested, 0.093% active | O75874 | IDH1-R132H enzyme, NADPH consumption, diaphorase/resazurin fluorescence; note: % is set by controls: 0 for no effect and ±100 for the full control effect; nearly all actives have a fitted effect of over 65% in size
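IDH1-R132H (0.5 ug/mL dispensed) in pH 7.5 Tris buffer was preincubated 30 min with compound, then given a substrate mix of 0.016 mM NADPH and 2 mM alpha-KG for 80 min at room temperature; remaining NADPH was read by diaphorase/resazurin fluorescence.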
* = called active by the depositor; u = inconclusive; x = no result given; [ ] = dose if it differs, or a comment. Calls come from the whole dose curve; as a rule, active = well fitted curve in the direction sought with a large enough effect; inconclusive = small, poorly fitted or top-dose-only effect, or another doubt; inactive = no such curve, though single readings can be large; an effect the other way counts as inactive or inconclusive. Potency is the fitted concentration of half-maximal effect.

SMILES	TrxR1 substrate	rTrxR1 inhibitor	12-LOX inh	GRP78 ERSR act	Apoferritin bind	IDH1 R132H inh
O=C(CCC[C@@H]1[C@H]2CCCN3CCC[C@@H](CN1C(=O)c1cc(F)cc(F)c1)[C@@H]23)NCc1ccccc1	x	x	-4.9%	x	x	x
Cc1ccc(-c2cc(-c3ccccc3Cl)c(C#N)c(N)n2)o1	248.6%	u	7.08µM*	-3.7%	3.3%	7.5%
CC1(C)COC(c2cc([N+](=O)[O-])ccc2Cl)=N1	9.3%[57.1 µM]	7.8%[57.1 µM]	0.0%	-3.5%	u	-1.2%
CC(=O)c1ccc(NC(=S)NCCc2ccc(Cl)cc2)cc1	x	x	50.1µM*	x	x	x
CCN(CC)S(=O)(=O)c1nnc(NC(=O)c2ccco2)s1	-11.7%	-14.5%	6.7%	2.7%	-0.7%	-0.7%
COc1ccc2[nH]cc(C(=O)CN3CCN(C(=O)c4ccco4)CC3)c2c1	-8.6%	-35.3%	-26.4%	0.3%	-11.4%	2.0%
CC(=O)c1cccc(NC(=O)c2c(-c3ccccc3Cl)noc2C)c1	x	x	0.3%	x	x	x
O=S(=O)(c1ccc(Cl)cc1)c1ccc(-c2ccc(S(=O)(=O)c3ccc(Cl)cc3)cc2)cc1	x	x	11.2µM*	x	x	x
O=C(CSc1ccccc1Br)c1ccc2c(c1)OCCO2	x	x	67.2%	x	x	x
CCOc1ccc(Nc2nc(C)c(NC(=O)c3ccc(C)cc3)c(Nc3ccc(OCC)cc3)n2)cc1	-15.6%	-5.2%	22.4µM*	-4.3%	10.1%	8.3%
Cc1nnsc1S(=O)c1ccc(Cl)cc1 (centres undefined)	-1.0%	-21.6%	0.0%	-5.7%	-4.7%	5.7%
C[C@H]1C[C@@H]2[C@H]3CCC4=CC(=O)C=C[C@@]4(C)[C@@]3(Cl)[C@@H](O)C[C@]2(C)[C@]1(OC(=O)c1ccco1)C(=O)CCl	x	x	x	-4.3%	-0.2%[29.3 µM]	x
COc1ccc(NC(=S)NC(=NS(=O)(=O)c2ccc(Cl)cc2)c2ccccc2)cc1	-3.0%[57.1 µM]	-76.3%[57.1 µM]	31.6µM*	6.7%	x	9.2%
O=C(O)c1ccccc1S(=O)(=O)Cc1ccccc1	13.4%	19.6%	-15.8%	-1.9%	6.3%	3.2%
N#C/C(=C/c1ccc(OC(F)F)cc1)C(N)=S	x	x	31.6µM*	x	x	x
COc1ccc(-c2cnc3c(NC=O)cc(-c4ccoc4)cn23)cc1OC	x	x	5.01µM*	-0.7%	x	x
CC(=O)Nc1cccc(-c2cc(-c3c(C)noc3C)cc3c2C(=O)N(C)C3)c1	x	x	3.7%[176 µM]	x	x	x
COc1ccc(N=C2NC(=O)/C(=C/c3ccco3)S2)cc1	0.5%	-14.1%	u	10.9%	-15.8%	7.6%
Cc1cccc2cc3c(nc12)SC(=NCC1CCCO1)N(Cc1ccco1)C3 (centres undefined)	99.7%	3.55µM*	x	-16.3%	u	-3.6%
COc1cc(C2Nc3cccc4cccc(c34)N2)cc(OC)c1OC(C)=O	-11.4%	35.5µM*	334.3%	-5.2%	7.7%	8.8%
Cc1nn(C)c(C(=O)Sc2cccc(Cl)c2)c1[N+](=O)[O-]	-8.7%	2µM*	u	-0.6%	-2.9%	0.0%
Clc1cccc(-c2nc3ccccn3c2Nc2ccc3c(c2)OCCO3)c1	60.8%	-15.6%	6.31µM*	-0.8%	114.6%	-6.6%
C=CCNc1oc(-c2cccc(F)c2)nc1C#N	-0.9%	7.08µM*	0.0%	-3.4%	x	x
O=C(/C=C/c1ccco1)N(Cc1ccc(F)cc1)C1CCS(=O)(=O)C1 (centres undefined)	-6.1%	44.7µM*	0.0%	-4.1%	-1.1%	2.8%
O=C(N/C(C(=O)N1CCOCC1)=C(\Sc1ncccn1)c1ccccc1)c1ccccc1	-3.9%	50.1µM*	0.5%	1.5%	-14.2%	-1.0%
